# Rows were chosen to be rich in hits. Some 3.3% of all compounds tested hit in one or more screens of this group.
# rCAG binder: binds r(CAG) RNA repeats; 370,000 tested, 1.3% active; inhibition, % at 3 µM; r(CAG) RNA repeat, TO-PRO-1 dye displacement fluorescence;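 active means inhibition above the plate cutoff, the mean of all test compounds on that plate plus 3 SD, cut at about 35% in these data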;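 further: 0% = DMSO alone and 100% = 100 µM mitoxantrone as full dye displacement; higher means more dye released from RNA so lower well fluorescence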
# ABHD5 PLIN5 PPI: blocks binding of human ABHD5 to perilipin-5 | inhibition, % at 4 µM | Split G. princeps luciferase complementation, luminescence, 4 h | 360,000 tested, 0.78% active;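 active means inhibition above the mean inhibition across every tested compound plus 3 SD, cut at about 22% in these data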;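 further: 0% = DMSO only wells and the 100% control is not disclosed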
# Target sequence (Q00G26 whole entry, looked up): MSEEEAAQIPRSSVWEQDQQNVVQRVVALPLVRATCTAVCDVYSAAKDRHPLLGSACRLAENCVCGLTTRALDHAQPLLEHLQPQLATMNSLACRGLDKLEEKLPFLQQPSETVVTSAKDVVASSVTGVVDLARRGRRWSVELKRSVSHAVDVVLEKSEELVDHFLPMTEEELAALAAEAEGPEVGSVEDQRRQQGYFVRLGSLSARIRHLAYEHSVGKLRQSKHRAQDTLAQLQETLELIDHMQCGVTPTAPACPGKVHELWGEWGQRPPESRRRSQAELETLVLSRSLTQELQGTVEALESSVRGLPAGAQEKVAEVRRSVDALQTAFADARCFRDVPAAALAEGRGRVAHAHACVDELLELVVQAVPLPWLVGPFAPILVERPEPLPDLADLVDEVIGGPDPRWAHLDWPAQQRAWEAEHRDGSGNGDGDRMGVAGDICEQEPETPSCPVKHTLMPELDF
# Target sequence (Q8WTS1 whole entry, looked up): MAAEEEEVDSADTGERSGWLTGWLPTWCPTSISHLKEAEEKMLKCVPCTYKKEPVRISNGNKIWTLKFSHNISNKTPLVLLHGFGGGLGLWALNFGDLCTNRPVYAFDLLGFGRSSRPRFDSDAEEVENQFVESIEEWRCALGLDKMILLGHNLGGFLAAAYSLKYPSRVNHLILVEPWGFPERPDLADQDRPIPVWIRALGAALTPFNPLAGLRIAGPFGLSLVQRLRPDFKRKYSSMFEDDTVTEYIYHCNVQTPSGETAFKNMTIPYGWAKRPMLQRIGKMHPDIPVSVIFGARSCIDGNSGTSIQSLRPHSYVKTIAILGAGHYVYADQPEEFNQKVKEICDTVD
# NOD2-RIPK2 inh: blocks binding of human NOD2 to RIPK2; CHO BLA complementation NOD2-RIPK2, CCF4 ratio; AID 624267; 360,000 tested, 0.38% active; inhibition, % at 4.98 µM; O43353; in the data active means inhibition above about 21%;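 further: 0% = vehicle only and 100% = reference blocker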
# TLR4 MyD88 comp: blocks binding of human TLR4 to MyD88. O00206+Q99836. HeLa CL3-4 TLR4/MyD88 BLA complementation, FRET ratio. inhibition, % at 8.4 µM. 200,000 tested, 0.18% active. AID 861; in the data active means inhibition above about 25%;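 further: 0% = vehicle and 100% = reference inhibitor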
# PRMT1 inh: inhibitors of human PRMT1 | recombinant PRMT1, activity-based probe fluorescence polarization | inhibition, % at 2.79 µM | 370,000 tested, 1.3% active | Q99873;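 active means inhibition above about 21% made by adding two undisclosed values, limit read from the data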
# TLR9-MyD88 block: TLR9-MyD88 interaction inhibition; CHO BLA complementation TLR9-MyD88, CCF4 FRET ratio; inhibition, % at 4.98 µM; 340,000 tested, 0.21% active;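 active means inhibition above the mean over all tested compounds plus 3 SD, cut at about 21% in these data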;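 further: 0% = DMSO only wells and 100% = clavulanate BLA inhibitor control wells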
# rCAG binder conf: r(CAG) RNA repeat binding, confirmation; shares compounds with rCAG binder; TO-PRO-1 dye displacement fluorescence; inhibition, % at 3 µM; 4,300 tested, 70% active; AID 652065;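 active means inhibition above a per-plate cutoff, the mean inhibition of sample wells plus 3 SD, cut at about 35% in these data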;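 further: loss of TO-PRO-1 fluorescence as compound displaces dye from 1x1 AA loop RNA; 0% = DMSO only wells and 100% = 100 µM mitoxantrone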
# DNA CAG counter: DNA CAG dye complex inhibition counter-screen | shares compounds with rCAG binder | d(CAG) DNA oligo TO-PRO-1 dye displacement, fluorescence | inhibition, % at 3 µM | 4,300 tested, 94% active;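 active means inhibition above its plate's cutoff, the mean test-well inhibition plus 3 SD, cut at about 4.8% in these data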;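 further: 0% = DNA dye mix with DMSO and 100% = 100 µM mitoxantrone; hits displace the dye from DNA and so lower well fluorescence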
# dCAG dye DR: counter-screen for rCAG binders: inhibitors of DNA CAG TO-PRO-1 complex; shares compounds with rCAG binder; DNA CAG/GTC duplex TO-PRO-1 dye displacement fluorescence; IC50, µM; 250 tested, 20% active; AID 686960; in the data active means IC50 below about 10 µM
# An asterisk follows results filed as active; i = inactive; · = no result shown.
SMILES,rCAG binder,ABHD5 PLIN5 PPI,NOD2-RIPK2 inh,TLR4 MyD88 comp,PRMT1 inh,TLR9-MyD88 block,rCAG binder conf,DNA CAG counter,others
CC1(C(=O)NS(=O)(=O)c2ccc3ccccc3c2)CCN1C(=O)Cc1ccc(Cl)cc1Cl (centres undefined),51.6*,-3.0,-7.7,·,1.2,·,54.1*,18.0*,
COc1ccccc1-c1ccc2c(c1)C(C)(Cc1ccc(OC(F)(F)F)cc1)C(=O)N2 (centres undefined),-0.4,-14.8,-3.8,·,-1.7,·,·,·,
O=S(=O)(c1ccc(S(=O)(=O)N2CCC(O)CC2)cc1)N1CCCC1,-0.5,-9.3,-14.4,·,-3.5,3.4,·,·,
Clc1ccc(/C=N/N2CCN(Cc3ccccc3)CC2)cc1,3.9,-9.1,6.9,·,-1.3,-2.6,·,·,
CCOC(=O)c1sc(NC(=O)CSc2nnnn2-c2ccccc2)nc1C,2.8,-4.1,0.1,-8.0,0.0,2.9,·,·,
Cc1ccc(-n2nnnc2SCC(=O)NC(C(=O)O)(c2ccccc2)c2ccccc2)cc1C,38.0*,5.0,4.6,0.2,-0.1,-3.8,38.4*,10.3*,
COc1cc2ccc(=O)oc2cc1OCC(O)C(C)(C)O (centres undefined),2.4,-2.0,-17.8,·,-2.3,1.9,·,·,
CC(=O)N1N=C2/C(=C/c3ccccc3)CCCC2C1c1ccccc1 (centres undefined),-4.6,0.3,-3.5,-4.9,-1.8,1.8,·,·,
CCC(C(=O)O)n1nnc(-c2ccc(-c3ccc(OC)cc3)cc2)n1 (centres undefined),47.8*,0.4,0.8,6.6,0.4,0.5,35.8*,10.2*,
Cn1c(=O)c2sccc2n2c(CCCC(=O)NCc3ccco3)nnc12,3.0,7.1,-12.2,·,0.2,-19.4,·,·,
COc1ccc(OCC(=O)N2CCc3c([nH]c4ccccc34)C2c2ccccn2)cc1 (centres undefined),2.0,2.1,-4.6,-5.8,0.3,3.1,·,·,
CCCn1c(SCC(=O)N(CC)c2c(N)n(Cc3ccccc3)c(=O)[nH]c2=O)nnc1-c1ccncc1,-0.2,3.8,3.1,·,1.6,-14.5,·,·,
COc1cc(C=NNC(=O)c2ccccc2NS(=O)(=O)c2cccs2)cc(OC)c1O,42.4*,9.3,-10.9,·,-0.5,-2.8,50.9*,12.0*,
CC(C)Oc1ccc(OCCn2c(S(=O)(=O)O)nc3c(N)ncnc32)cc1,1.9,10.8,-0.5,·,-5.4,11.9,·,·,
CCN(CC)c1ccc(/C=N/NC(=O)Cc2nnc(NC(=O)Nc3ccccc3)s2)cc1,59.5*,-2.9,4.3,1.9,4.1,-1.6,40.0*,26.9*,
COc1ccccc1/C=C/C(=O)Nc1ccc(S(=O)(=O)Nc2cc(C)on2)cc1,53.4*,1.1,-14.2,·,-1.6,4.4,48.4*,11.6*,
COCCN(C(=O)C1=COCCO1)c1c(N)n(CC(C)C)c(=O)[nH]c1=O,-0.8,-5.0,-1.0,·,6.7,-15.8,·,·,
CN(c1ccccc1)c1ccc(/C=C(\CCC(=O)O)c2nc3ccccc3s2)cc1[N+](=O)[O-],70.9*,1.4,-6.5,-2.1,1.1,-3.1,77.5*,37.4*,
Cc1ccc(S(=O)(=O)Oc2cccc(/C=N/Nc3ccc(C(=O)O)cc3)c2)cc1,74.4*,-5.7,0.1,·,2.7,-15.9,57.7*,17.3*,
Cc1ccc(CNC(=O)CSc2nc3ccsc3c(=O)n2Cc2ccccn2)cc1,-16.3,-2.7,0.6,1.0,13.2,4.4,·,·,
Cc1cc(NC(=O)CSc2nc3[nH]c(=O)cc(O)c3s2)ccc1Br,23.6,2.2,-15.8,·,8.2,-12.7,·,·,
CC(C)CN(c1ccccc1)S(=O)(=O)c1nnc(NC(=O)c2ccco2)s1,48.3*,5.0,-3.1,·,0.2,-13.1,48.3*,16.3*,
COC(=O)c1cc2c(c3c4cc(F)ccc4n(S(=O)(=O)c4ccccc4)c13)C(=O)N(Cc1ccco1)C2,23.5,·,·,·,10.9,·,·,·,
CCOC(=O)C1=CC[C@@H](c2ccc(F)cc2)N(S(=O)(=O)c2ccc(C)cc2)[C@H]1c1ccccc1,8.6,-4.2,-19.4,·,4.1,·,·,·,
CCn1nc(C(=O)Nc2ccc(S(=O)(=O)Nc3nccs3)cc2)c2ccccc2c1=O,42.3*,10.3,2.8,-9.8,-1.3,6.0,56.2*,17.9*,
SMILES,rCAG binder,ABHD5 PLIN5 PPI,NOD2-RIPK2 inh,TLR4 MyD88 comp,PRMT1 inh,TLR9-MyD88 block,rCAG binder conf,DNA CAG counter,others
CCOc1cc(/C=C2\C(=N)N3N=C(S(=O)(=O)CC)SC3=NC2=O)ccc1OC(=O)c1ccco1,41.8*,15.4,-4.7,·,4.2,-8.2,84.4*,51.4*,
COC(=O)C1=CN(c2ccc(F)cc2)C(N)=C(C#N)C1c1ccc(-c2ccccc2)cc1 (centres undefined),10.8,2.5,-5.5,·,4.8,·,·,·,
Cc1ccc(S(=O)(=O)/N=C2/NC(=O)/C(=C/c3ccccn3)S2)cc1,44.6*,8.2,-6.1,0.8,-1.9,-5.7,37.3*,10.2*,
C/C(=N\N=C(/N)SC1CC(=O)N(c2cccc(Cl)c2)C1=O)c1cccs1 (centres undefined),53.9*,1.4,1.2,-3.4,-1.5,2.4,72.6*,28.6*,dCAG dye DR=i
CC(C)(C)C1CCC(=NNC(=O)c2ccco2)CC1 (centres undefined),0.1,-2.0,-15.5,·,2.7,-0.9,·,·,
O=C(Nc1cccnc1)c1ccc(Cl)c(S(=O)(=O)N2CCCCC2)c1,-3.7,-6.4,1.9,·,1.6,-13.0,·,·,
O=C(CNC(=O)c1sc2ccccc2c1Cl)NCc1ccc(F)cc1,2.7,10.6,-1.5,·,-2.5,3.7,·,·,
CC1=Nc2nc(N3CCCCC3)c(C#N)c3c4c(nc(c23)N1)N(c1ccc(C(C)C)cc1)C(=O)C4,62.4*,-4.3,-6.0,4.4,6.7,0.5,38.5*,21.7*,
C=CCNc1nc(C(=O)OCC(=O)N(Cc2ccccc2)C(C)C)cs1,0.9,4.6,5.2,·,-3.6,-2.4,·,·,
COc1ccccc1NC(=O)CSc1nccc(=O)[nH]1,·,-21.4,0.4,4.2,·,-9.9,·,·,
COc1ccc(NC(=O)Nc2ccc3c(c2)CC(=O)N([C@H](C)CO)C[C@H](C)[C@H](CN(C)Cc2ccc(C(=O)O)cc2)O3)cc1,31.9,-12.6,2.8,·,-3.4,-3.2,·,·,
CCN(C(=O)N(CC)c1ccccc1)c1ccccc1,0.4,1.1,-4.1,·,0.5,6.0,·,·,
COc1ccccc1NC(=O)c1ccccc1NS(=O)(=O)c1cccs1,36.6*,-3.8,2.0,-7.6,8.5,-8.9,27.3,5.3*,
Nc1c(C(=O)NCc2ccc(Cl)cc2)sc2nc3c(c(C(F)(F)F)c12)CCC3,12.1,-3.5,-11.1,11.4,-2.2,7.2,·,·,

# Screens as filed in PubChem.
